PubChem BioAssay (Tox21)
“And” between values parts separate entries of the source, which are not always exact repeats. Equal values may be shown once. Records with an inconclusive call do not appear. Entries that show only a call come without a potency. A structure can be active in one record and inactive in another. The source made the active and inactive calls. Unless noted, calls come from the whole dose curve; as a rule, active = well fitted curve in the direction sought with a large enough effect in the repeat runs; inconclusive = weak or mixed curves; inactive = no such curve, though single readings can be large; an effect the other way counts as inactive or inconclusive.

Assays:
[1] = target: Thyrotropin-releasing hormone receptor (Homo sapiens) (UniProt P34981); experiment: qHTS assay to identify small molecule agonists of the thyrotropin-releasing hormone receptor (TRHR) signaling pathway (AID 1346891; calls by dose curve; for activation: series mostly up to about 58 µM)
Thyrotropin-releasing hormone receptor (Homo sapiens), sequence (P34981 whole entry, looked up): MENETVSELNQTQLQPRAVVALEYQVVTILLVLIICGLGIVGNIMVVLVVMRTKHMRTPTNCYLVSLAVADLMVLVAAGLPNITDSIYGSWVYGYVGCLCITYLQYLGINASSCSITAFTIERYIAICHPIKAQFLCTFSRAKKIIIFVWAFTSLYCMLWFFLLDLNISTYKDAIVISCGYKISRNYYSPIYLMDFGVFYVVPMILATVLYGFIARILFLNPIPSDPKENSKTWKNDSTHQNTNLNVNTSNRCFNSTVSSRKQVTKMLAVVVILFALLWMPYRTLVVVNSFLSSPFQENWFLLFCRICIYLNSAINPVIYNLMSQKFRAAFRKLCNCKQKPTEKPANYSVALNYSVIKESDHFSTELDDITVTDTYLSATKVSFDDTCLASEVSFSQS
How it was run: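 Intracellular calcium rise, read as fluorescence every second for 3 min, served as the agonist signal in dye-loaded HEK293 cells expressing TRHR; each compound ran at 15 concentrations in triplicate.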

[2] = Caspase-3/7 induction in HepG2 cells by small molecules, qHTS assay (AID 1346978); note: nearly all actives have a fitted effect of over 15% in size
How it was run: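 Wild-type HepG2 cells, 2,000/well, settled 5 hr at 37 C and 5% CO2, then compound-treated for 17 hr; caspase-3/7 activity read by luminescent Caspase-Glo 3/7 after 30 min at room temperature.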

[3] = Caspase-3/7 induction in CHO-K1 cells by small molecules, qHTS cell viability counter screen (AID 1346979); note: nearly all actives have a fitted effect of over 35% in size
How it was run: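 Cells (CHO-K1, wild type) are plated at 1,500 per well and incubated 5hr. Test compounds in DMSO are then pinned in, followed by 16hr at 37C and 5% CO2. Viability is read by CellTiter-Fluor fluorescence after 1hr.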

[4] = Caspase-3/7 induction in CHO-K1 cells by small molecules, qHTS assay (AID 1346980); note: nearly all actives have a fitted effect of over 15% in size
How it was run: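 Wild-type CHO-K1 cells exposed to compounds for 17hr at 37 C, 5% CO2. Caspase-3/7 activity then measured by Caspase-Glo 3/7 luminescence after 30min at room temperature.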

[5] = Caspase-3/7 induction in HepG2 cells by small molecules, qHTS cell viability counter screen (AID 1346981); note: nearly all actives have a fitted effect of over 30% in size
How it was run: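 The parent HepG2 line is plated at 2,000 cells per well and rested 5 hr before compound pinning from DMSO stocks. Following a 16-hr treatment at 37 C, a fluorogenic live-cell substrate (CellTiter-Fluor) reports viability after 1 hr.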

[6] = target: Nuclear receptor subfamily 1 group I member 2 (Homo sapiens) (UniProt O75469); experiment: Human pregnane X receptor (PXR) small molecule agonists, qHTS assay (AID 1346982); note: nearly all actives have a fitted effect of over 35% in size
Nuclear receptor subfamily 1 group I member 2 (Homo sapiens), sequence (O75469 whole entry, looked up): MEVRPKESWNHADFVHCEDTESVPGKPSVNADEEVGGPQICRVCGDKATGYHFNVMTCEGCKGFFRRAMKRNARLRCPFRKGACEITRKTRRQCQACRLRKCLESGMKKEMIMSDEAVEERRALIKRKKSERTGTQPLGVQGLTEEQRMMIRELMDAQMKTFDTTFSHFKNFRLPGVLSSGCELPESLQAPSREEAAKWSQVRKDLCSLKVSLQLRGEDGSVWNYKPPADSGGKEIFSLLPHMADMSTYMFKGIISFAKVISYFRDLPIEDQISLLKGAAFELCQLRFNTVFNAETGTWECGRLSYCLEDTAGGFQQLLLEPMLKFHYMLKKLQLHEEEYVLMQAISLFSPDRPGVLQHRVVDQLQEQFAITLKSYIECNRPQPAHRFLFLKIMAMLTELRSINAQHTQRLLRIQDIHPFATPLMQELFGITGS
How it was run: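 After plating in 5% charcoal-stripped FBS and a 5 hr rest, PXR-Luc HepG2 cells received compounds in DMSO. Following 24 hr at 37 C, ONE-Glo was added and light output read.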

[7] = target: Cytochrome P450 2D6 (Homo sapiens) (UniProt P10635); experiment: Cytochrome P450 Family 2 Subfamily D Member 6 (CYP2D6) small molecule antagonists: luciferase reporter qHTS assay (AID 1671196); note: nearly all actives have a fitted effect of over 50% in size
Cytochrome P450 2D6 (Homo sapiens), sequence (P10635 whole entry, looked up): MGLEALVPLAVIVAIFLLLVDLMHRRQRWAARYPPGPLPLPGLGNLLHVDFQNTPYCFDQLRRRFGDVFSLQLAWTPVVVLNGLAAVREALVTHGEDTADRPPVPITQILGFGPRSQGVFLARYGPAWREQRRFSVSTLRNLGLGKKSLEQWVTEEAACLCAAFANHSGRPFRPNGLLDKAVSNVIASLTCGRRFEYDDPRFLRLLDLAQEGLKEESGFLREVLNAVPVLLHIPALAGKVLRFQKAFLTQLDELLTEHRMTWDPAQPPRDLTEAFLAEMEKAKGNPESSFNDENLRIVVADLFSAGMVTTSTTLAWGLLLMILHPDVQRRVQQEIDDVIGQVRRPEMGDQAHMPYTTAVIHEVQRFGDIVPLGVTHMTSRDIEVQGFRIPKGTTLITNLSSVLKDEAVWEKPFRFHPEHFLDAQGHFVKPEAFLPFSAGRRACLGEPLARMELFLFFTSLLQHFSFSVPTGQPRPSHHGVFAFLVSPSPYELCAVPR
How it was run: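 Quantitative HTS of Tox21 chemicals against CYP2D6 using a luminescent proluciferin substrate. After NADPH addition, 1 h room-temperature reaction; luminescence recorded 20 min post detection reagent.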

[8] = target: Cytochrome P450 2C19 (Homo sapiens) (UniProt P33261); experiment: Cytochrome P450 Family 2 Subfamily C Member 19 (CYP2C19) small molecule antagonists: luciferase reporter qHTS assay (AID 1671197); note: nearly all actives have a fitted effect of over 65% in size
Cytochrome P450 2C19 (Homo sapiens), sequence (P33261 whole entry, looked up): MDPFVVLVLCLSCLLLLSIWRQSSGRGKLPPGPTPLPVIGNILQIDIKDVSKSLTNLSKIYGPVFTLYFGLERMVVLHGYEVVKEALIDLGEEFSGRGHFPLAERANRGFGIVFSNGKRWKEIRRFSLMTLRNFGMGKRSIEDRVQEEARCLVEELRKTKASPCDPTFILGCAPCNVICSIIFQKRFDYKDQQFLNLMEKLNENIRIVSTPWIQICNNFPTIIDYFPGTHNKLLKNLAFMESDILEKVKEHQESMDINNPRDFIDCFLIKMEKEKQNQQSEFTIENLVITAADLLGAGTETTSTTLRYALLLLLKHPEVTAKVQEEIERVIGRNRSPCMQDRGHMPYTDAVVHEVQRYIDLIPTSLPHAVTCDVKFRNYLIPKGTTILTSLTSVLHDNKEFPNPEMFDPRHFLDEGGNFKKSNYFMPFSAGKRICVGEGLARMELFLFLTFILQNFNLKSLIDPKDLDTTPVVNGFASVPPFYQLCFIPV
How it was run: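 Compounds were tested on CYP2C19 activity via proluciferin conversion to luciferin. The 37C, 1 h reaction followed NADPH addition; detection reagent stopped it.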

[9] = target: Cytochrome P450 2C9 (Homo sapiens) (UniProt P11712); experiment: Cytochrome P450 Family 2 Subfamily C Member 9 (CYP2C9) small molecule antagonists: luciferase reporter qHTS assay (AID 1671198); note: nearly all actives have a fitted effect of over 50% in size
Cytochrome P450 2C9 (Homo sapiens), sequence (P11712 whole entry, looked up): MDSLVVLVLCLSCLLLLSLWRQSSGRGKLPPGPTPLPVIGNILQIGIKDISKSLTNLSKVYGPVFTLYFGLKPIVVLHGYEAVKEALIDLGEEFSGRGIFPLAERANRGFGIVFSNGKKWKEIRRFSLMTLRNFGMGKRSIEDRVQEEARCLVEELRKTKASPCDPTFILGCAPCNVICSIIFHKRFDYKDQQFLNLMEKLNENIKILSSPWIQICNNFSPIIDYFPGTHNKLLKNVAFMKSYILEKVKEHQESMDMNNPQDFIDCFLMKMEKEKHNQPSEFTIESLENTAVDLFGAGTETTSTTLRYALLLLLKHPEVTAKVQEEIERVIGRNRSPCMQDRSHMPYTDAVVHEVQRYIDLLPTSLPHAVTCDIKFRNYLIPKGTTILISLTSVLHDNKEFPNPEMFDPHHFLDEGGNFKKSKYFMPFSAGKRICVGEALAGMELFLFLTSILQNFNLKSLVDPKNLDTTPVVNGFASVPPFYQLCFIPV
How it was run: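 P450-Glo proluciferin substrate with CYP2C9 enzyme; 10 min RT preincubation, then NADPH regeneration 1 h at 37C; luciferin detection reagent 20 min RT, luminescence in relative luminescence units.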

[10] = target: Cytochrome P450 1A2 (Homo sapiens) (UniProt P05177); experiment: Cytochrome P450 Family 1 Subfamily A Member 2 (CYP1A2) small molecule antagonists: luciferase reporter qHTS assay (AID 1671199); note: nearly all actives have a fitted effect of over 50% in size
Cytochrome P450 1A2 (Homo sapiens), sequence (P05177 whole entry, looked up): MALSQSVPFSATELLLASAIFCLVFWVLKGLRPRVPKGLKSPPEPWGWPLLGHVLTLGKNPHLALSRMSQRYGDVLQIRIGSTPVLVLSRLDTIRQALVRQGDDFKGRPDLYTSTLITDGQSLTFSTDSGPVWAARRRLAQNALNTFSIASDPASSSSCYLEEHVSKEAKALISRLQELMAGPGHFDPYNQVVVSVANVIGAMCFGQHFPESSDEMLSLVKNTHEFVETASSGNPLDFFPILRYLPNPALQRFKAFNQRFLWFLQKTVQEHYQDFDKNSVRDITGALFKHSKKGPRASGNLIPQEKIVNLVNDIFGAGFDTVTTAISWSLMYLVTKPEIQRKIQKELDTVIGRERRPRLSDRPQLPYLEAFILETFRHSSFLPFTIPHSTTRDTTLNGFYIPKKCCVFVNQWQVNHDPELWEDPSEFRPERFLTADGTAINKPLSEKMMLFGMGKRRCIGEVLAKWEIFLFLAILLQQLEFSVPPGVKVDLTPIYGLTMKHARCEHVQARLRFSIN
How it was run: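 Quantitative high-throughput format using the P450-Glo CYP1A2 system. Reaction initiated by NADPH regeneration solution, 1 h at room temperature, then stopped with detection reagent; luminescence measured 20 min later.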

[11] = target: Voltage-gated inwardly rectifying potassium channel KCNH2 (Homo sapiens) (UniProt Q12809); experiment: Human Ether-a-go-go-Related Gene (hERG) channel small molecule antagonists: fluorescence cell-based qHTS assay (AID 1671200); note: nearly all actives have a fitted effect of over 50% in size
Voltage-gated inwardly rectifying potassium channel KCNH2 (Homo sapiens), sequence (Q12809 whole entry, looked up): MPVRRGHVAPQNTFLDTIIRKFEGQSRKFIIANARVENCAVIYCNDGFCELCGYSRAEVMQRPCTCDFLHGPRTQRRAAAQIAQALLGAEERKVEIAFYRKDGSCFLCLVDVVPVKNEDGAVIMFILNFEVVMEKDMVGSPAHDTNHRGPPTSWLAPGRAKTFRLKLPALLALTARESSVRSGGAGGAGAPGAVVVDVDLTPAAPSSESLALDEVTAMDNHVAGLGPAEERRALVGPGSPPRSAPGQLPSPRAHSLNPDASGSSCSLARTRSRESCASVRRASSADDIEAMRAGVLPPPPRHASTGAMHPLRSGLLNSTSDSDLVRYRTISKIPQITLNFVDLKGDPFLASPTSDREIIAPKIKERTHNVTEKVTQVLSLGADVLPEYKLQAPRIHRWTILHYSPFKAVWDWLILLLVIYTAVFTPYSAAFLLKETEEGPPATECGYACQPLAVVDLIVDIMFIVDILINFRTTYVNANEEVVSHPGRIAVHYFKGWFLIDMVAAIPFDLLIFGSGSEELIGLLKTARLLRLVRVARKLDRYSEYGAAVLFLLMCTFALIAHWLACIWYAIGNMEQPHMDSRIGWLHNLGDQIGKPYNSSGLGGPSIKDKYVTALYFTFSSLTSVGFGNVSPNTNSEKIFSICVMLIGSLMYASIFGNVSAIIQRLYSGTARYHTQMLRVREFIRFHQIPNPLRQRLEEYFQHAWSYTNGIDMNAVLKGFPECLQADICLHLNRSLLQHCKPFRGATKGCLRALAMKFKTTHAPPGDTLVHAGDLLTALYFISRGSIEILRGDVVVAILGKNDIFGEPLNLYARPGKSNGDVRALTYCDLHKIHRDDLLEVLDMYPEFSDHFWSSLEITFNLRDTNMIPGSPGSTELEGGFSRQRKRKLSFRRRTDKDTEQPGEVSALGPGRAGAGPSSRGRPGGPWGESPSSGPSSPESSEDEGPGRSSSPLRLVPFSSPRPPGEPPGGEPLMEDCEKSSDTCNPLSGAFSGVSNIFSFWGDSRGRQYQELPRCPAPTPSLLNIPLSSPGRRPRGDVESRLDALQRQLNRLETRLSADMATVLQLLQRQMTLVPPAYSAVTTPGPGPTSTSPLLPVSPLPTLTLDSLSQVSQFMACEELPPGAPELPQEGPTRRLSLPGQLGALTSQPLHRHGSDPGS
How it was run: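 Channel function was assessed by thallium flux. Cells seeded the previous day and kept at 37 C took up FluxOR II dye over 1 h in the dark at room temperature, then sat another 10 min before stimulation.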

[12] = target: Cytochrome P450 3A4 (Homo sapiens) (UniProt P08684); experiment: Cytochrome P450 Family 3 Subfamily A Member 4 (CYP3A4) small molecule antagonists: luciferase reporter qHTS assay (AID 1671201); note: nearly all actives have a fitted effect of over 50% in size
Cytochrome P450 3A4 (Homo sapiens), sequence (P08684 whole entry, looked up): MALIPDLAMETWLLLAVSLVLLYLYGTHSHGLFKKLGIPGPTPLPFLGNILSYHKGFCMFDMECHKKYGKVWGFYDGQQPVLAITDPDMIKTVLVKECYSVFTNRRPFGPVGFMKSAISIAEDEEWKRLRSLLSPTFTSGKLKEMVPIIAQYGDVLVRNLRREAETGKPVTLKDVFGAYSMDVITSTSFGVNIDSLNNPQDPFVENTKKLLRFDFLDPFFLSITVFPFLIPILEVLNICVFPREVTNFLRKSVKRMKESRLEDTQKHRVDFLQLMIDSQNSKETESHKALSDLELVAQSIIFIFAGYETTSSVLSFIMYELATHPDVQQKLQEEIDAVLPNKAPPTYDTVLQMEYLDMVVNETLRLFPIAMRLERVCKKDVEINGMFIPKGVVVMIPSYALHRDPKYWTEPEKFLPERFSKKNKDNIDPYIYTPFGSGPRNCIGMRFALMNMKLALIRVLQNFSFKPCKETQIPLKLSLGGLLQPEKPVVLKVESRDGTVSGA
How it was run: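 Compounds in DMSO were pin-transferred onto CYP3A4 enzyme-substrate mix and held 10 min at room temperature. NADPH regenerating solution started the reaction for 1 h; luciferin detection reagent stopped it, and luminescence was read after 20 min.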

[13] = Human pregnane X receptor (PXR) small molecule agonists, qHTS cell viability counter screen (AID 1346977); note: nearly all actives have a fitted effect of over 50% in size
How it was run: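 PXR-Luc HepG2, 2,000 cells/well, 5% charcoal-stripped FBS; 5hr settle; cpd 24hr, 37C/5% CO2; CellTiter-Fluor at 23hr, read 1hr later (fluorescence).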

[14] = target: Nuclear receptor subfamily 1 group I member 2 (Rattus norvegicus) (UniProt Q9R1A7); experiment: Rat pregnane X receptor (rPXR) activation by small molecules, qHTS assay (AID 1346983); conditions: rPXR luciferase reporter cells, One-Glo luminescence, 24 h; max activation: stronger effect = higher value; note: nearly all actives have a fitted effect of over 20% in size
Nuclear receptor subfamily 1 group I member 2 (Rattus norvegicus), sequence (Q9R1A7 whole entry, looked up): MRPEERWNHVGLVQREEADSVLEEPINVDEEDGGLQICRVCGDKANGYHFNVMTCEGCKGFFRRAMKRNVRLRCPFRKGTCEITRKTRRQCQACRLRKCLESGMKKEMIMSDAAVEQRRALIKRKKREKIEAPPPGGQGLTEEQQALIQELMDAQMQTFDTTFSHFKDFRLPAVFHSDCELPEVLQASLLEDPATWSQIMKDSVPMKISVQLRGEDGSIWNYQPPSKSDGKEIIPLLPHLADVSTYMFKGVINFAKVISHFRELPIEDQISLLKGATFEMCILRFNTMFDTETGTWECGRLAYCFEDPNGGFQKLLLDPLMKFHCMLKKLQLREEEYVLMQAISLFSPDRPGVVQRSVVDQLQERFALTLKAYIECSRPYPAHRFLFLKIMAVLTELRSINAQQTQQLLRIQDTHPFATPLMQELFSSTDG
How it was run: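 Cell-based rPXR activation assay: rPXR cells, 2,000 per well, rested 5hr at 37 C, then exposed to compounds in DMSO for 24 hr at 37 C. Luciferase activity read by One-Glo luminescence after 30 min at room temperature.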
Potency is the fitted concentration of half-maximal effect.

Structure (SMILES) | Potency [1] | Potency [2] | Potency [3] | Potency [4] | Potency [5] | Potency [6] | Potency [7] | Potency [8] | Potency [9] | Potency [10] | Potency [11] | Potency [12] | Potency [13] | max activation [14] | Potency [14]
CCCCCCCCCCCCOCC1CO1 (configuration not stated) | inactive | inactive | inactive | inactive | inactive | inactive | inactive | 60.4 µM (active) | inactive | 63.4 µM (active) | inactive | – | – | – | –
Cc1ccc(C)c(C)c1 | inactive | inactive | inactive | inactive | inactive | inactive | inactive | inactive | inactive | inactive and 29.6 µM (active) | – | inactive | – | – | –
Cc1cc(Cc2ccc(N)c(C)c2)ccc1N | inactive | inactive | inactive | inactive | inactive | 61.1 µM (active) | – | 3.56 µM (active) and 5.03 µM (active) | 6.33 µM (active) and 25.2 µM (active) | 6.33 µM (active) and 14.2 µM (active) | inactive | 894 nM (active) and 2.52 µM (active) | inactive | – | –
C=C1C2CCC(C2)C1(C)C (configuration not stated) | inactive | inactive | inactive | inactive | inactive | inactive | inactive | inactive | inactive | inactive and 39.9 µM (active) | inactive | inactive | – | – | –
O=Nc1ccc(O)cc1 | inactive | inactive | 47.4 µM (active) and inactive | inactive | inactive | inactive | 39 µM (active) | 17.4 µM (active) | – | 31 µM (active) and 39.9 µM (active) | – | – | – | – | –
CCCCCC/C=C/CCCCCCCC(=O)O | inactive | inactive | inactive | inactive | inactive | inactive | inactive | inactive | inactive | inactive | inactive | inactive | – | – | –
CC1COc2ccccc2N1C(=O)C(Cl)Cl (configuration not stated) | inactive | inactive | 27.3 µM (active) and 30.6 µM (active) | inactive | 61 µM (active) and 27.3 µM (active) | 61 µM (active) and 54.4 µM (active) | 15.9 µM (active) and inactive | 7.09 µM (active) and 6.32 µM (active) | 15.9 µM (active) and 28.2 µM (active) | 79.5 µM (active) and inactive | – | inactive | 39.8 µM (active) | – | –
CCCCCCCCCCCCN | inactive and 38.9 µM (active) | inactive and 61.1 µM (active) | inactive and 30.6 µM (active) | inactive | inactive | inactive | 16 µM (active) and 2.24 µM (active) and 8.09 µM (active) | 4.02 µM (active) and 633 nM (active) and 2.56 µM (active) | 22.6 µM (active) and 6.33 µM (active) and 32.2 µM (active) | 16 µM (active) and 2.83 µM (active) and 9.08 µM (active) | – | inactive | inactive and 30.6 µM (active) | – | –
CC1(C)CC(N=C=O)CC(C)(CN=C=O)C1 (configuration not stated) | inactive | inactive | inactive | inactive | inactive | inactive | 25.5 µM (active) and 39.9 µM (active) | 18.1 µM (active) and inactive | – | inactive | – | 4.05 µM (active) and 2 µM (active) | inactive | – | –
Cc1cc(=O)[nH]c(C(C)C)n1 | inactive | inactive | inactive | inactive | inactive | inactive | inactive | inactive | inactive | – | inactive | – | inactive | – | –
ClC1=C(Cl)C(Cl)(Cl)C(Cl)=C1Cl | inactive | inactive | inactive | inactive and 68.6 µM (active) | inactive | inactive | inactive | inactive | – | inactive | inactive | – | inactive | – | –
O=C(O)c1ccc([N+](=O)[O-])cc1 | inactive | inactive | inactive | inactive | inactive | inactive | inactive | inactive | inactive | inactive | inactive | – | – | – | –
CCc1ccccc1O | inactive | inactive | inactive | inactive | inactive | – | 35.4 µM (active) and inactive | 17.7 µM (active) and inactive | 35.4 µM (active) | 31.6 µM (active) | – | – | inactive | – | –
NCCc1ccc(O)c(O)c1 | inactive | inactive | 61.3 µM (active) and inactive | inactive | 68.8 µM (active) and inactive | inactive | 63.5 µM (active) and inactive | 71.2 µM (active) and inactive | inactive | – | inactive | inactive | – | – | –
CC1(C)O[C@@H]2C[C@H]3[C@@H]4C[C@H](F)C5=CC(=O)CC[C@]5(C)[C@H]4[C@@H](O)C[C@]3(C)[C@]2(C(=O)CO)O1 | inactive | inactive | inactive | inactive | inactive | 11.9 µM (active) | inactive | inactive | inactive | inactive | inactive | – | – | – | –
OCC1CCCO1 (configuration not stated) | inactive | inactive | inactive | inactive | inactive | inactive | inactive | 40.7 µM (active) and inactive | – | inactive | inactive | inactive | – | – | –
CN(CCOc1ccc(CC2SC(=O)NC2=O)cc1)c1ccccn1 (configuration not stated) | – | inactive | inactive | inactive | inactive | 54.2 µM (active) and inactive | – | inactive | 62.9 µM (active) and inactive | inactive | – | – | inactive | -1.4% (inactive) | –
CC(C)n1c(/C=C/[C@@H](O)C[C@@H](O)CC(=O)O)c(-c2ccc(F)cc2)c2ccccc21 | inactive | 12.2 µM (active) | inactive | inactive | inactive | – | inactive | inactive | – | – | inactive | – | – | – | 12.6 µM (active)
O=C1N=C(O)CN1/N=C/c1ccc(-c2ccc([N+](=O)[O-])cc2)o1 | – | inactive | 54.5 µM (active) and 26.6 µM (active) | inactive | 48.6 µM (active) | – | – | – | – | – | inactive | – | 27.3 µM (active) and 23.7 µM (active) | -4.97% (inactive) | –
O=S(=O)(Oc1ccc(Cl)cc1Cl)c1ccccc1 | – | inactive | inactive | inactive | inactive | 49.4 µM (active) and 54.5 µM (active) | 64.4 µM (active) and 63.3 µM (active) | 811 nM (active) and 894 nM (active) | 40.6 µM (active) and 35.6 µM (active) | 2.28 µM (active) and 2.24 µM (active) | 49.8 µM (active) and 34.7 µM (active) | inactive | inactive | – | –
Clc1cc(Cl)c(Cl)cc1Cl | – | inactive | inactive | inactive | inactive | inactive | inactive | inactive | inactive | – | inactive | inactive | inactive | – | –
CCCCCCOC(C)=O | – | inactive | inactive | inactive | inactive | inactive | inactive | inactive | inactive | inactive | – | inactive | – | – | –
CCC(=O)O | – | inactive | inactive | inactive | inactive | inactive | inactive | inactive | inactive | inactive | – | inactive | inactive | – | –
CCCCCCCCCCC=CC1CC(=O)OC1=O (configuration not stated) | – | inactive | inactive | inactive | inactive | inactive | – | 45 µM (active) and inactive | 71.4 µM (active) and 39.9 µM (active) | inactive | inactive | inactive | inactive | – | –
COCC(=O)O | – | inactive | inactive | inactive | inactive | inactive | inactive | 73 µM (active) and inactive | inactive | inactive | inactive | inactive | inactive | – | –
O=c1c(-c2ccc(O)cc2)coc2cc(O)ccc12 | – | inactive | inactive | inactive | inactive | 30.3 µM (active) and 13.7 µM (active) | inactive | 49.8 µM (active) | 280 nM (active) and 159 nM (active) | 31.4 µM (active) and 39.9 µM (active) | inactive | – | inactive | – | –
